Assay results published in PubChem BioAssay (NCI).
Compounds without any hit were thinned out: in the full panel of roughly 83,000, 20% have a hit.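 Treatment: one concentration, 48 hours, 96-well format. Scoring: percent growth, with anything below 10 considered active.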 The source made the active and inactive calls.

Experiments:
Assay in all cases: NCI-60 one-dose screen, 48 h (100 = growth as untreated, 0 = no growth, -100 = all killed)
Conditions in all cases: 10 µM unless noted
HCT-15 colon = test system: HCT-15 colon
HT29 colon = test system: HT29 colon
SNB-75 CNS = test system: SNB-75 CNS
SNB-19 CNS = test system: SNB-19 CNS
U251 CNS = test system: U251 CNS
PC-3 prostate = test system: PC-3 prostate
SK-MEL-5 melanoma = test system: SK-MEL-5 melanoma
UACC-62 melanoma = test system: UACC-62 melanoma
LOX IMVI melanoma = test system: LOX IMVI melanoma
SK-MEL-28 melanoma = test system: SK-MEL-28 melanoma
EKVX NSCLC = test system: EKVX NSCLC
SN12C renal = test system: SN12C renal
UO-31 renal = test system: UO-31 renal
TK-10 renal = test system: TK-10 renal
ACHN renal = test system: ACHN renal
CAKI-1 renal = test system: CAKI-1 renal
A498 renal = test system: A498 renal
CCRF-CEM leukemia = test system: CCRF-CEM leukemia
MOLT-4 leukemia = test system: MOLT-4 leukemia

Measured: growth

CCCNC(=O)c1cn2ncnc(Nc3cc(C(=O)NC4CC4)ccc3C)c2c1C
inactive: HCT-15 colon 87.2% | HT29 colon 81.9% | SNB-75 CNS 74.6% | SNB-19 CNS 70.7% | U251 CNS 77.2% | PC-3 prostate 74.3% | SK-MEL-5 melanoma 38.2% | UACC-62 melanoma 49.1% | LOX IMVI melanoma 40.1% | SK-MEL-28 melanoma 30.1% | EKVX NSCLC 87.2% | SN12C renal 88.4% | UO-31 renal 45.2% | TK-10 renal 104% | ACHN renal 58.6% | CAKI-1 renal 67.6% | A498 renal 56.9% | CCRF-CEM leukemia 73.9% | MOLT-4 leukemia 92.6%

COc1ccc(C(=O)c2cc(OC)c(OC)c(OC)c2)cc1/C=C/C(=O)c1ccc(F)cc1
active: LOX IMVI melanoma -56.5% | ACHN renal -70.3% | CCRF-CEM leukemia 2.64% | MOLT-4 leukemia 0.641%
inactive: HCT-15 colon 23.9% | HT29 colon 13.6% | SNB-75 CNS 58.7% | SNB-19 CNS 71.3% | U251 CNS 34.1% | PC-3 prostate 76.7% | SK-MEL-5 melanoma 57% | UACC-62 melanoma 45.5% | SK-MEL-28 melanoma 13.1% | EKVX NSCLC 90.1% | SN12C renal 64.7% | UO-31 renal 56.3% | TK-10 renal 82.9% | CAKI-1 renal 81.5% | A498 renal 80.9%

C=CCn1c(=O)c2cnc(Nc3ccc(N4CCN(C)CC4)cc3)nc2n1-c1cccc(C(C)(C)O)n1
inactive: SNB-19 CNS 26.9% | U251 CNS 16.7% | PC-3 prostate 28.4% | SK-MEL-5 melanoma 18.2% | UACC-62 melanoma 42.6% | SK-MEL-28 melanoma 64.4% | EKVX NSCLC 22.5% | SN12C renal 28.4% | UO-31 renal 10.5% | TK-10 renal 13.8% | ACHN renal 25.4% | CAKI-1 renal 23.3%
active: HCT-15 colon 4.74% | HT29 colon -12.4% | SNB-75 CNS 3.88% | LOX IMVI melanoma 5.87% | A498 renal -26% | CCRF-CEM leukemia 8% | MOLT-4 leukemia 3.84%

CCN(CCO)CCCOc1ccc2c(Nc3cc(CC(=O)Nc4cccc(F)c4)[nH]n3)ncnc2c1
inactive: HCT-15 colon 52.5% | SNB-75 CNS 76.3% | SNB-19 CNS 39.1% | U251 CNS 39.8% | PC-3 prostate 62.6% | SK-MEL-5 melanoma 63.3% | LOX IMVI melanoma 17.8% | EKVX NSCLC 51.8% | SN12C renal 46.9% | UO-31 renal 50.4% | TK-10 renal 31.5% | ACHN renal 48.9% | CAKI-1 renal 35.4% | A498 renal 47.4% | CCRF-CEM leukemia 40.3% | MOLT-4 leukemia 36.3%
active: HT29 colon -1.18% | UACC-62 melanoma -4.86% | SK-MEL-28 melanoma -6.81%

Cn1ccnc1C(=O)/C=C/c1ccc(CC(=O)Nc2ccc(C(F)(F)F)cc2)cc1
active: HCT-15 colon -18.7% | HT29 colon -2.78% | SNB-75 CNS 0.358% | SNB-19 CNS 4.97% | U251 CNS -20% | LOX IMVI melanoma -49.4% | SN12C renal 10% | CCRF-CEM leukemia 8.58% | MOLT-4 leukemia -7.88%
inactive: PC-3 prostate 13.8% | SK-MEL-5 melanoma 56.9% | UACC-62 melanoma 27.9% | SK-MEL-28 melanoma 77.8% | EKVX NSCLC 14.9% | UO-31 renal 22.1% | TK-10 renal 32.6% | ACHN renal 27.9% | CAKI-1 renal 33.5% | A498 renal 64.5%

C[C@@H](Oc1cc(C(=O)Nc2ccc(C(=O)N3CCN(C)CC3)cc2)nnc1N)c1c(Cl)ccc(F)c1Cl
active: HT29 colon 9.76%
inactive: HCT-15 colon 46.9% | SNB-75 CNS 71.2% | SNB-19 CNS 75.7% | U251 CNS 52.1% | PC-3 prostate 52.4% | SK-MEL-5 melanoma 36.8% | UACC-62 melanoma 62% | LOX IMVI melanoma 33.2% | SK-MEL-28 melanoma 70.9% | EKVX NSCLC 72.5% | SN12C renal 64.5% | UO-31 renal 48.4% | TK-10 renal 79.4% | ACHN renal 91.8% | CAKI-1 renal 75.5% | A498 renal 65% | CCRF-CEM leukemia 55.9% | MOLT-4 leukemia 34.8%

O=C(NO)c1ccc(Cn2c(=O)n(-c3ccccc3F)c(=O)c3ccccc32)cc1
inactive: HCT-15 colon 20.6% | SN12C renal 11.5% | UO-31 renal 27.2% | ACHN renal 22% | CAKI-1 renal 25%
active: HT29 colon 9.88% | SNB-75 CNS -3.9% | SNB-19 CNS 6.93% | U251 CNS -85.3% | PC-3 prostate -33.6% | SK-MEL-5 melanoma -19.2% | UACC-62 melanoma -46.2% | LOX IMVI melanoma -86.4% | SK-MEL-28 melanoma -21.5% | EKVX NSCLC 6.72% | TK-10 renal 6.07% | A498 renal -34.7% | CCRF-CEM leukemia 2.07% | MOLT-4 leukemia -8.31%

Cc1cc(-c2cc(OC(=O)c3ccccc3)ccc2Cl)cc2nnc(Nc3ccc(OCCN4CCCC4)cc3)nc12
active: HCT-15 colon -66.9% | PC-3 prostate -20.2% | CCRF-CEM leukemia 3.09%
inactive: HT29 colon 63.9% | SNB-75 CNS 32.7% | SNB-19 CNS 91.9% | U251 CNS 84.8% | SK-MEL-5 melanoma 83.1% | UACC-62 melanoma 75.6% | LOX IMVI melanoma 48.4% | SK-MEL-28 melanoma 89.2% | EKVX NSCLC 92.3% | SN12C renal 66.3% | UO-31 renal 73.9% | TK-10 renal 89.7% | ACHN renal 74.2% | CAKI-1 renal 86.3% | A498 renal 94.3% | MOLT-4 leukemia 73.1%

CCN(CCCOc1ccc2c(Nc3cc(CC(=O)Nc4cccc(F)c4)[nH]n3)ncnc2c1)CCOP(=O)(O)O
inactive: HCT-15 colon 84.7% | HT29 colon 30.5% | SNB-75 CNS 80.5% | SNB-19 CNS 71.1% | U251 CNS 71.8% | PC-3 prostate 80% | SK-MEL-5 melanoma 99.8% | UACC-62 melanoma 53.7% | LOX IMVI melanoma 42% | SK-MEL-28 melanoma 55.3% | EKVX NSCLC 99.3% | SN12C renal 79% | UO-31 renal 69.3% | TK-10 renal 83.9% | ACHN renal 95.5% | CAKI-1 renal 58.1% | A498 renal 98.4% | CCRF-CEM leukemia 51.4% | MOLT-4 leukemia 46.5%

C=CC(=O)N1CCC(Oc2cc3c(Nc4ccc(Cl)c(Cl)c4F)ncnc3cc2OC)CC1
inactive: HCT-15 colon 21.2% | SNB-19 CNS 32.4% | U251 CNS 32.8% | PC-3 prostate 14.2% | SK-MEL-5 melanoma 18.7% | UACC-62 melanoma 20.7% | SK-MEL-28 melanoma 63.3% | EKVX NSCLC 18.7% | SN12C renal 15.8% | CCRF-CEM leukemia 20.9%
active: HT29 colon -16.4% | SNB-75 CNS -18.4% | LOX IMVI melanoma -66.1% | UO-31 renal -31.6% | TK-10 renal -7.41% | ACHN renal -3.88% | CAKI-1 renal -34.2% | A498 renal -69.8% | MOLT-4 leukemia -10.5%

COc1ccc(-c2ccc3c(N4CCOC[C@@H]4C)nc(N4CCOC[C@@H]4C)nc3n2)cc1CO
inactive: CCRF-CEM leukemia 16.4% | MOLT-4 leukemia 11.6%
active: HCT-15 colon 6.93% | HT29 colon 6.32% | SNB-75 CNS -44.9% | SNB-19 CNS 9.71% | U251 CNS 7.15% | PC-3 prostate 9.37% | SK-MEL-5 melanoma -26.8% | UACC-62 melanoma -32.3% | LOX IMVI melanoma 1.2% | SK-MEL-28 melanoma -17.1% | EKVX NSCLC 7.48% | SN12C renal 9.9% | UO-31 renal -13% | TK-10 renal -30.8% | ACHN renal 5.54% | CAKI-1 renal -14.6% | A498 renal -35.4%

Cc1ccc(N)cc1CN1C(=O)c2ccccc2C1=O
inactive: HCT-15 colon 101% | HT29 colon 85.5% | SNB-75 CNS 87% | SNB-19 CNS 102% | U251 CNS 102% | PC-3 prostate 90.1% | SK-MEL-5 melanoma 103% | UACC-62 melanoma 103% | LOX IMVI melanoma 101% | SK-MEL-28 melanoma 110% | EKVX NSCLC 105% | SN12C renal 103% | UO-31 renal 70.1% | TK-10 renal 88.3% | ACHN renal 106% | CAKI-1 renal 105% | A498 renal 96.5% | CCRF-CEM leukemia 92.4% | MOLT-4 leukemia 94.9%

CC/C=C\C[C@H]1C/C=C2/C(=O)C=C[C@@H]2C/C=C\CCCC(=O)O1
inactive: SNB-75 CNS 47% | SNB-19 CNS 12.6% | EKVX NSCLC 11.8%
active: HCT-15 colon -33.8% | HT29 colon -29.2% | U251 CNS -80.9% | PC-3 prostate -42.6% | SK-MEL-5 melanoma -88.4% | UACC-62 melanoma -57.6% | LOX IMVI melanoma -76.1% | SK-MEL-28 melanoma -28.6% | SN12C renal -27.8% | UO-31 renal -90.3% | TK-10 renal -38.3% | ACHN renal -89.3% | CAKI-1 renal -35.8% | A498 renal -50.6% | CCRF-CEM leukemia -14.5% | MOLT-4 leukemia -4.8%

CCS(=O)(=O)N1CCN(c2ccc(Nc3ncc(C(N)=O)c(NC4CC4)n3)cc2)CC1
inactive: HCT-15 colon 58.2% | HT29 colon 76.2% | SNB-75 CNS 88% | SNB-19 CNS 105% | U251 CNS 93.4% | PC-3 prostate 92.4% | SK-MEL-5 melanoma 66.8% | UACC-62 melanoma 101% | LOX IMVI melanoma 73.7% | SK-MEL-28 melanoma 83.3% | EKVX NSCLC 91.6% | SN12C renal 62.8% | UO-31 renal 52.9% | TK-10 renal 87.3% | ACHN renal 85.1% | CAKI-1 renal 97.6% | CCRF-CEM leukemia 27.6% | MOLT-4 leukemia 51.7%

CCN(CC)CCOc1ccc(/C(=C(\C)c2ccc(Cl)cc2)c2ccc(Cl)cc2)cc1
inactive: HCT-15 colon 21.7% | SNB-75 CNS 116% | SNB-19 CNS 79.3% | U251 CNS 54% | PC-3 prostate 70.7% | SK-MEL-5 melanoma 38% | UACC-62 melanoma 88.4% | LOX IMVI melanoma 35.4% | SK-MEL-28 melanoma 75.6% | EKVX NSCLC 88.6% | SN12C renal 76.5% | UO-31 renal 64.8% | TK-10 renal 87.6% | ACHN renal 94.5% | CAKI-1 renal 83.4% | CCRF-CEM leukemia 43.1% | MOLT-4 leukemia 50.7%
active: HT29 colon 8.96%

Cc1ncc(-c2ccnc(Nc3ccc(S(C)(=O)=O)cc3)n2)n1C(C)C
active: HCT-15 colon 1.34% | HT29 colon -16.6% | SNB-75 CNS -37.9% | SNB-19 CNS 7.36% | U251 CNS 3.47% | PC-3 prostate -11.1% | SK-MEL-5 melanoma -55.5% | UACC-62 melanoma -71.5% | LOX IMVI melanoma 3.16% | SK-MEL-28 melanoma -41.8% | EKVX NSCLC -10.5% | SN12C renal 0.723% | UO-31 renal -9.24% | TK-10 renal -3.89% | ACHN renal 0.0849% | CAKI-1 renal 9.99% | CCRF-CEM leukemia 4.05% | MOLT-4 leukemia -32.6%
